# Assay results as given in PubChem BioAssay (NCATS).
# “And” between values parts separate entries of the source, which are not always exact repeats. Identical values can stand only once. Records with an inconclusive call do not appear. Entries that show only a call come without a potency. The source holds several records for some structures; these can differ, active in one and inactive in another. The source made the active and inactive calls. The call rests on the fitted dose curve; in most records, active means well fitted curve in the direction sought with a large enough effect; inconclusive means small, poorly fitted or top-dose-only effect, or another doubt; inactive means no such curve, though single readings can be large; an effect the other way counts as inactive or inconclusive.
# Columns and labels:
# [1] = Cellular Toxicity (caspase-3) SHSY5Y (AID 657)
# Summary of the method: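 Luminescent Caspase-Glo 3/7 read-out, 1 hr room temperature, follows 16 hours of compound treatment of SH-SY5Y cells at 37 °C. Normalization: DMSO basal, 10 uM staurosporine as 100%; AC50 values from Hill-equation concentration-response fits.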
# [2] = Cellular Toxicity (caspase-3) BJ (AID 658)
# Summary of the method: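 Readout: Caspase-Glo 3/7 luminescence increase in BJ cells after 16 hr treatment at 37 °C. Staurosporine and tamoxifen served as positive controls; AC50 values came from Hill modelling of data normalized to DMSO and 10 uM staurosporine.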
# [3] = Cellular Toxicity (caspase-3) MRC-5 (AID 659)
# Summary of the method: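 Concentration-dependent caspase 3/7 activation is measured in human normal lung fibroblasts (MRC-5) following 16-hour treatment. AC50 values come from standard Hill-equation modeling of luminescence normalized to DMSO and 10 uM staurosporine.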
# [4] = Cellular Toxicity (caspase-3) Mesangial (AID 660);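 further: cells exposed to compound for 16 h before the caspase read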
# Summary of the method: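 Human renal glomerular mesangial cells (1000/well) were treated with compounds for 16 h at 37 °C in complete medium, then caspase 3/7 activity was read by Caspase-Glo luminescence. Data were normalized to DMSO and 100 uM tamoxifen; AC50 from Hill fits.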
# [5] = Cellular Toxicity (caspase-3) H-4-II-E (AID 663);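 further: cells exposed to compound for 16 hr before readout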
# Summary of the method: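 Apoptosis induction is scored as increased luminescence from caspase 3/7 substrate cleavage in rat hepatoma H-4-II-E cells exposed to compound for 16 hr. Activity is scaled between DMSO and 100 uM tamoxifen.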
# [6] = Cellular Toxicity (caspase-3) Hek293 (AID 664);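 further: cells exposed to compound for 16 h at 37 °C before readout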
# Summary of the method: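 HEK293 cells were exposed to compounds in complete medium for 16 hr at 37 °C, then caspase-3/7 activity was read by Caspase-Glo 3/7 luminescence after 20 min at room temperature. Data normalized to DMSO and 100 uM tamoxifen; AC50 from Hill fits.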
# [7] = Cellular Toxicity (caspase-3) N2a (AID 665);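 further: compound exposure lasted 16 h at 37 °C before readout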
# Summary of the method: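 Mouse N2a neuroblastoma cells (1500/well) were treated with compounds for 16 h at 37 °C, then caspase-3/7 activity was read by Caspase-Glo luminescence after 1 h at room temperature. Data were normalized to DMSO and 10 uM staurosporine; AC50 from Hill fits.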
# [8] = Cellular Toxicity (caspase-3) NIH 3T3 (AID 666);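 further: caspase signal read after 16 h compound exposure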
# Summary of the method: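 Mouse NIH 3T3 fibroblasts (1000 cells/well) were treated with compound for 16 hr at 37°C in complete medium; caspase-3/7 activity was read by Caspase-Glo luminescence. Normalized to DMSO and 100 uM tamoxifen; AC50 from Hill fits.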
# [9] = biological target: Cytochrome P450 3A4 (Homo sapiens) (UniProt P08684); assay: qHTS Assay for Activators of Cytochrome P450 3A4 (AID 885); further: nearly all actives have a fitted effect of over 65% in size
# Summary of the method: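 Signal was normalized against complete inhibition by 57 uM ketoconazole. The reaction used 20nM CYP3A4 with 25uM Luciferin-PPXE, 10-min compound preincubation and a 60-min NADPH-supported step at RT.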
# [10] = biological target: Cytochrome P450 2C9 (Homo sapiens) (UniProt P11712); assay: qHTS Assay for Inhibitors and Substrates of Cytochrome P450 2C9 (AID 883); further: nearly all actives have a fitted effect of over 60% in size; further: potency means the concentration at half of the fitted maximal effect
# Summary of the method: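 Inhibition of CYP2C9 is scored as loss of luminescence, with 57uM sulphaphenazole defining 100% inhibition. Substrate Luciferin-H is used at 100uM, equal to its KM; enzyme at 10nM in 25mM KPO4, 60 min at 37C with NADPH regeneration.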
# Cytochrome P450 2C9 (Homo sapiens), sequence (P11712 whole entry, looked up): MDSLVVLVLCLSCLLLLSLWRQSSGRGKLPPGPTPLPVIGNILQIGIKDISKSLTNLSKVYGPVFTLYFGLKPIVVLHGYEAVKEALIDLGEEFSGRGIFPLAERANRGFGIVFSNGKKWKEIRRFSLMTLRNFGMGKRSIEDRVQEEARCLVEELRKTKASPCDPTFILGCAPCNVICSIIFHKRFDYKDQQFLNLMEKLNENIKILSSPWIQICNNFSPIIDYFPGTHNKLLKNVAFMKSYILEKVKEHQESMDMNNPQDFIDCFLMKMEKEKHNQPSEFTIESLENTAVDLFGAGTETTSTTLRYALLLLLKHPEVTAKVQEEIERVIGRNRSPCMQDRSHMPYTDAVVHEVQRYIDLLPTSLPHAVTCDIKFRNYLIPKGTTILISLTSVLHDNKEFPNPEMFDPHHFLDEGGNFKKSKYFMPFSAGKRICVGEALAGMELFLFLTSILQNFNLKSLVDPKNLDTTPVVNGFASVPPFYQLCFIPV
# Cytochrome P450 3A4 (Homo sapiens), sequence (P08684 whole entry, looked up): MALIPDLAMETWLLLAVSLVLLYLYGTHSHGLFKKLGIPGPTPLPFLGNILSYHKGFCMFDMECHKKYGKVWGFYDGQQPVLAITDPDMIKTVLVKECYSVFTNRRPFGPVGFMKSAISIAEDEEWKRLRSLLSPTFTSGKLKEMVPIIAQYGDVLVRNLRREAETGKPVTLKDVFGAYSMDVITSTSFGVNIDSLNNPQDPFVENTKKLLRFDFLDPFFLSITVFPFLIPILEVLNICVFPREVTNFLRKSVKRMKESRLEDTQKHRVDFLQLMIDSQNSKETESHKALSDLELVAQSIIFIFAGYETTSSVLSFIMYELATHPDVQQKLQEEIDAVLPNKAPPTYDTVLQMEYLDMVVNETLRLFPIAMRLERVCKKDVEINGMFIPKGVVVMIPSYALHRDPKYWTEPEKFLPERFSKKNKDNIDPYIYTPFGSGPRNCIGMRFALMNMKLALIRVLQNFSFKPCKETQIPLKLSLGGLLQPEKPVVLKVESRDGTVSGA
compound,measurement,setting,value
CN(C)[C@@H]1C(=O)C(C(N)=O)=C(O)[C@@]2(O)C(=O)C3=C(O)c4c(O)cccc4[C@@](C)(O)[C@H]3[C@H](O)[C@@H]12,outcome,[1],inactive
same,outcome,[2],inactive
same,outcome,[3],inactive
same,outcome,[4],inactive
same,outcome,[5],inactive
same,outcome,[6],inactive
same,outcome,[7],inactive
same,outcome,[8],inactive
CC(C)(O)C(=O)Nc1ccc([N+](=O)[O-])c(C(F)(F)F)c1,outcome,[1],inactive
same,outcome,[2],inactive
same,outcome,[3],inactive
same,outcome,[4],inactive
same,outcome,[5],inactive
same,outcome,[6],inactive
same,outcome,[7],inactive
same,outcome,[8],inactive
same,outcome,[9],inactive
CC(=O)[O][Hg][c]1ccccc1,outcome,[1],inactive
same,outcome,[2],inactive
same,outcome,[3],inactive
same,outcome,[4],inactive
same,outcome,[5],inactive
same,outcome,[6],inactive
same,outcome,[7],inactive
same,outcome,[8],inactive
C1CCC(NC2CCCCC2)CC1,outcome,[1],inactive
same,outcome,[2],inactive
same,outcome,[3],inactive
same,outcome,[4],inactive
same,outcome,[5],inactive
same,outcome,[6],inactive
same,outcome,[7],inactive
same,outcome,[8],inactive
OCCCBr,outcome,[1],inactive
same,outcome,[2],inactive
same,outcome,[3],inactive
same,outcome,[4],inactive
same,outcome,[5],inactive
same,outcome,[6],inactive
same,outcome,[7],inactive
same,outcome,[8],inactive
Cc1cc(O)ccc1Cl,outcome,[1],inactive
same,outcome,[2],inactive
same,outcome,[3],inactive
same,outcome,[4],inactive
same,outcome,[5],inactive
same,outcome,[6],inactive
same,outcome,[7],inactive
same,outcome,[8],inactive
CCCCCCCCc1ccc(O)cc1,outcome,[1],inactive
same,outcome,[2],inactive
same,outcome,[3],inactive
same,outcome,[4],inactive
same,outcome,[5],inactive
same,outcome,[6],inactive
same,outcome,[7],inactive
same,outcome,[8],inactive
Nc1ccc(Sc2ccc(N)cc2)cc1,outcome,[1],inactive
same,outcome,[2],inactive
same,outcome,[3],inactive
same,outcome,[4],inactive
same,outcome,[5],inactive
same,outcome,[6],inactive
same,outcome,[7],inactive
same,outcome,[8],inactive
CCCCOC(=O)c1ccccc1C(=O)OCc1ccccc1,outcome,[1],inactive
same,outcome,[2],inactive
same,outcome,[3],inactive
same,outcome,[4],inactive
same,outcome,[5],inactive
same,outcome,[6],inactive
same,outcome,[7],inactive
same,outcome,[8],inactive
same,outcome,[9],inactive
Nc1ccc([N+](=O)[O-])cc1,outcome,[1],inactive
same,outcome,[2],inactive
same,outcome,[3],inactive
same,outcome,[4],inactive
same,outcome,[5],inactive
same,outcome,[6],inactive
same,outcome,[7],inactive
same,outcome,[8],inactive
COc1ccc(C(c2ccc(OC)cc2)C(Cl)(Cl)Cl)cc1,outcome,[1],inactive
same,outcome,[2],inactive
same,outcome,[3],inactive
same,outcome,[4],inactive
same,outcome,[5],inactive
same,outcome,[6],inactive
same,outcome,[7],inactive
same,outcome,[8],inactive
O=[N+]([O-])c1cc([N+](=O)[O-])c2ccccc2c1,outcome,[1],inactive
same,outcome,[2],inactive
same,outcome,[3],inactive
same,outcome,[4],inactive
same,outcome,[5],inactive
same,outcome,[6],inactive
same,outcome,[7],inactive
same,outcome,[8],inactive
O=S(=O)(c1ccc(Cl)cc1)c1ccc(Cl)cc1,outcome,[1],inactive
same,outcome,[2],inactive
same,outcome,[3],inactive
same,outcome,[4],inactive
same,outcome,[5],inactive
same,outcome,[6],inactive
same,outcome,[7],inactive
same,outcome,[8],inactive
same,outcome,[9],inactive
c1cc2ccc3cccc4ccc(c1)c2c34,outcome,[1],inactive
same,outcome,[2],inactive
same,outcome,[3],inactive
same,outcome,[4],inactive
same,outcome,[5],inactive
same,outcome,[6],inactive
same,outcome,[7],inactive
same,outcome,[8],inactive
same,outcome,[9],inactive
Nc1ccc(Cl)cc1,outcome,[1],inactive
same,outcome,[2],inactive
same,outcome,[3],inactive
same,outcome,[4],inactive
same,outcome,[5],inactive
same,outcome,[6],inactive
same,outcome,[7],inactive
same,outcome,[8],inactive
CCOCCOC(C)=O,outcome,[1],inactive
same,outcome,[2],inactive
same,outcome,[3],inactive
same,outcome,[4],inactive
same,outcome,[5],inactive
same,outcome,[6],inactive
same,outcome,[7],inactive
same,outcome,[8],inactive
CCOP(=O)(NC(C)C)Oc1ccc(SC)c(C)c1 (stereo not drawn),outcome,[1],inactive
same,outcome,[2],inactive
same,outcome,[3],inactive
same,outcome,[4],inactive
same,outcome,[5],inactive
same,outcome,[6],inactive
same,outcome,[7],inactive
same,outcome,[8],inactive
same,outcome,[9],inactive
CCCCC(CC)COC(=O)c1ccccc1C(=O)OCC(CC)CCCC (stereo not drawn),outcome,[1],inactive
same,outcome,[2],inactive
same,outcome,[3],inactive
same,outcome,[4],inactive
same,outcome,[5],inactive
same,outcome,[6],inactive
same,outcome,[7],inactive
same,outcome,[8],inactive
COC(C)(C)CCCC(C)C/C=C/C(C)=C/C(=O)OC(C)C (stereo not drawn),outcome,[1],inactive
same,outcome,[2],inactive
same,outcome,[3],inactive
same,outcome,[4],inactive
same,outcome,[5],inactive
same,outcome,[6],inactive
same,outcome,[7],inactive
same,outcome,[8],inactive
same,outcome,[9],inactive
CN(C)NC(=O)CCC(=O)O,outcome,[1],inactive
same,outcome,[2],inactive
same,outcome,[3],inactive
same,outcome,[4],inactive
same,outcome,[5],inactive
same,outcome,[6],inactive
same,outcome,[7],inactive
same,outcome,[8],inactive
O=C(O)C(Cl)Cl,outcome,[1],inactive
same,outcome,[2],inactive
same,outcome,[3],inactive
same,outcome,[4],inactive
same,outcome,[5],inactive
same,outcome,[6],inactive
same,outcome,[7],inactive
same,outcome,[8],inactive
O=[N+]([O-])c1c(Cl)c(Cl)cc(Cl)c1Cl,outcome,[1],inactive
same,outcome,[2],inactive
same,outcome,[3],inactive
same,outcome,[4],inactive
same,outcome,[5],inactive
same,outcome,[6],inactive
same,outcome,[7],inactive
same,outcome,[8],inactive
Nc1ccc(Cl)cc1N,outcome,[1],inactive
same,outcome,[2],inactive
same,outcome,[3],inactive
same,outcome,[4],inactive
same,outcome,[5],inactive
same,outcome,[6],inactive
same,outcome,[7],inactive
same,outcome,[8],inactive
same,outcome,[9],inactive
O=C(O)COc1ccccc1,outcome,[1],inactive
same,outcome,[2],inactive
same,outcome,[3],inactive
same,outcome,[4],inactive
same,outcome,[5],inactive
same,outcome,[6],inactive
same,outcome,[7],inactive
same,outcome,[8],inactive
C=CC(=O)NCNC(=O)C=C,outcome,[1],inactive
same,outcome,[2],inactive
same,outcome,[3],inactive
same,outcome,[4],inactive
same,outcome,[5],inactive
same,outcome,[6],inactive
same,outcome,[7],inactive
same,outcome,[8],inactive
COc1ccc2c(c[n+](C)c3c4cc5c(cc4ccc23)OCO5)c1OC,outcome,[9],inactive
CC(=O)NCCc1c[nH]c2ccccc12,Potency,[10],inactive
CC1=NN=C(c2ccc(N)cc2)c2cc3c(cc2C1)OCO3,Potency,[10],1.26 µM (active)
same,outcome,[9],inactive
Cc1nc(-c2ccc(-c3ccc(C(=O)N4CCc5cc6c(cc54)C4(CCN(C)CC4)CO6)cc3)c(C)c2)no1,Potency,[10],7.94 µM (active)
same,outcome,[9],inactive
NCCc1c[nH]c2ccc(O)cc12,outcome,[9],inactive
COc1ccc(C(=O)c2c(C)n(CCN3CCOCC3)c3cc(I)ccc23)cc1,outcome,[9],inactive
O=[N+]([O-])c1c2ccccc2cc2ccccc12,outcome,[1],inactive
same,outcome,[2],inactive
same,outcome,[3],inactive
same,outcome,[4],inactive
same,outcome,[5],inactive
same,outcome,[6],inactive
same,outcome,[7],inactive
same,outcome,[8],inactive
same,outcome,[9],inactive
CC[C@@H]1C(=O)OC[C@@H]1Cc1cncn1C,outcome,[9],inactive
CCCCCC[C@H]1C(=O)O[C@H](C)[C@H](NC(=O)c2cccc(NC=O)c2O)C(=O)O[C@@H](C)[C@@H]1OC(=O)CC(C)C,outcome,[9],inactive
CCCCc1ccc(C(=O)O)nc1,Potency,[10],inactive
same,outcome,[9],inactive
CC(C)c1ccc2c(c1)c(SC(C)(C)C)c(CC(C)(C)C(=O)O)n2Cc1ccc(Cl)cc1,Potency,[10],6.31 µM (active)
same,outcome,[9],inactive
CC[C@@]1(O)C(=O)OCc2c1cc1n(c2=O)Cc2cc3ccccc3nc2-1,Potency,[10],inactive
same,outcome,[9],inactive
CCCN(CCC)[C@@H]1CCc2ccc(O)cc2C1,Potency,[10],inactive
O=C(O)Cc1cnc[nH]1,outcome,[9],inactive
Cn1cnc(CCN)c1,Potency,[10],inactive
O=C1CCCN1CC#CCN1CCCC1,Potency,[10],inactive and 2 µM (active)
CCCN1CCO[C@@H]2c3cc(O)ccc3OC[C@@H]21,outcome,[9],inactive
c1ccc2sc(C3(N4CCCCC4)CCCCC3)cc2c1,outcome,[9],inactive
C[C@]12N[C@H](Cc3ccccc31)c1ccccc12,outcome,[9],inactive
CCCN1CCO[C@@H]2c3cc(O)ccc3OC[C@H]21,outcome,[9],inactive
Nc1ccccc1N,outcome,[9],inactive
CC(C)Oc1cccnc1N(C)C1CCN(Cc2ccccc2)CC1,outcome,[9],inactive
Cc1nccc2c1[nH]c1ccccc12,Potency,[10],inactive
same,outcome,[9],inactive
Clc1cnc(Oc2ccc(Oc3ncc(Cl)cc3Cl)cc2)c(Cl)c1,Potency,[10],inactive
O=c1cccc2n1CC1CNC[C@H]2C1,Potency,[10],inactive
same,outcome,[9],inactive
COc1cc2c(cc1OC)[C@@H]1C(=O)c3ccc4c(c3O[C@@H]1CO2)C=CC(C)(C)O4,outcome,[9],inactive
